A selection: hits, their analogues and other compounds. The true share with any hit is near 2.5%.
HDAC3 inhib – HDAC3 deacetylase inhibitors, primary screen, biochemical, fluorescence, cell-free homogeneous | Histone deacetylase 3 (Homo sapiens), O15379 | recombinant HDAC3, fluorogenic peptide/trypsin coupled | inhibition, % at 8.3 µM | 320,000 compounds, 0.15% hits | AID 2718, 2010; in the data active means inhibition above about 26%, passing the limit was not always enough; inconclusive means no clear call, values can overlap the other calls
Target sequence (O15379 whole entry, looked up): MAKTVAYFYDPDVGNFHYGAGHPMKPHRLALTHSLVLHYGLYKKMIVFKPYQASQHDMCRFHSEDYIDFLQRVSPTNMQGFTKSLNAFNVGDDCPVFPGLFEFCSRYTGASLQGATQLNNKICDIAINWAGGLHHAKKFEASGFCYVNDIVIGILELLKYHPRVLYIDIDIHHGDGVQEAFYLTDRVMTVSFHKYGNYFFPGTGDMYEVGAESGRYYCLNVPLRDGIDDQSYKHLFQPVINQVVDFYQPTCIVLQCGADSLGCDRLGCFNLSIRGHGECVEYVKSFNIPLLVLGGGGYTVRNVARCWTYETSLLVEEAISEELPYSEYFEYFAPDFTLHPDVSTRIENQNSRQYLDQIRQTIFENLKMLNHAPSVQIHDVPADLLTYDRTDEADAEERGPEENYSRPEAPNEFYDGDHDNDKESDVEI
UBC9 SUMO inh – inhibitors of in vitro SUMOylation cascade, primary screen, biochemical, HTRF, uHTS. HTRF SUMOylation assay, SAE1/SAE2 + UBC9. inhibition, % at 35 µM. 290,000 compounds, 0.36% hits. SUMO-conjugating enzyme UBC9 (Homo sapiens), P63279. AID 2006, 2009; in the data active means inhibition above about 50%, passing the limit was not always enough; inconclusive means no clear call, values can overlap the other calls
Target sequence (P63279 whole entry, looked up): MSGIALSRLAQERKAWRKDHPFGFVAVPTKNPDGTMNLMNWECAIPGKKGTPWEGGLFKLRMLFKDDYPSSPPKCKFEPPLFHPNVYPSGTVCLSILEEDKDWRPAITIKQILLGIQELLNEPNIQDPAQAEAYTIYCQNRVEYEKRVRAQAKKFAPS
p97 inhibitor – inhibitors of human p97 ATPase, primary screen, biochemical. Transitional endoplasmic reticulum ATPase (Homo sapiens), P55072. recombinant p97 ATPase, Kinase-Glo ATP luminescence, 3 h. inhibition, % at 8 µM. 220,000 compounds, 0.42% hits; in the data active means inhibition above about 15%;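 further: 0% = DMSO vehicle and 100% = wells lacking enzyme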
PfM18AAP inh – PfM18AAP inhibitors, malaria aminopeptidase, primary screen, biochemical, QFRET, recombinant enzyme; M18 aspartyl aminopeptidase (Plasmodium falciparum 3D7); H-Glu-NHMec fluorogenic cleavage; inhibition, % at 7.35 µM; 290,000 compounds, 1.2% hits;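 active means inhibition above the campaign mean inhibition over all tested compounds plus 3 SD, cut at about 28% in these data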;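 further: 0% = plate median of test compound wells and 100% = 2 mM ZnCl2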
G6PDH counter – L. mesenteroides G6PDH inhibitors, counter-screen for G6PDH-coupled screening assays, biochemical, Leuconostoc mesenteroides enzyme. glucose-6-phosphate dehydrogenase [Leuconostoc mesenteroides]. Purified L. mesenteroides G6PDH, diaphorase/resazurin coupled fluorescence, 45 min. inhibition, % at 5 µM. 200,000 compounds, 0.12% hits. AID 1020, 2008; in the data active means inhibition above about 50%
PHOSPHO1 block – PubChem AID 1565. inhibition, % at 13.3 µM. recombinant PHOSPHO1, absorbance phosphatase assay. Phosphoethanolamine/phosphocholine phosphatase (Homo sapiens), Q8TCT1. 290,000 compounds, 1.1% hits; in the data active means inhibition above about 60%
* marks the source's active call; other numbers are inactive results.

How did Cc1ccc2ccccc2[n+]1CCCS(=O)(=O)[O-] do in these assays?
HDAC3 inhib: -4.1; UBC9 SUMO inh: 11.5; p97 inhibitor: 4.0; PfM18AAP inh: 1.1; G6PDH counter: 2.5; PHOSPHO1 block: 6.0

Results for CC(C)(C)NC(=O)CSc1nnc(-c2ccccc2)c(-c2ccccc2)n1 ?
HDAC3 inhib: 9.4; UBC9 SUMO inh: 23.6; PfM18AAP inh: -5.1; PHOSPHO1 block: 33.7

Results for CC(=O)OCCn1c(C)[n+](CCOC(C)=O)c2cc(Cl)c(Cl)cc21 ?
HDAC3 inhib: 7.9; UBC9 SUMO inh: 4.1; p97 inhibitor: 2.6; PfM18AAP inh: -2.7; G6PDH counter: -2.3; PHOSPHO1 block: 6.4

What do the screens show for `O=C(Oc1ccccc1)n1c(=S)oc2ccccc21`?
HDAC3 inhib: 3.0; UBC9 SUMO inh: 1.7; p97 inhibitor: 6.6; PfM18AAP inh: 11.8; G6PDH counter: -5.1; PHOSPHO1 block: 18.6

Results for CC[N+](C)(C)CC/C=C1/c2ccccc2Sc2ccc(Cl)cc21 ?
HDAC3 inhib: -3.2; UBC9 SUMO inh: 6.1; p97 inhibitor: 7.3; PfM18AAP inh: 0.0; PHOSPHO1 block: -12.7

What do the screens show for `CCOc1ccc(N(CC(=O)Nc2ccccc2Cl)S(C)(=O)=O)cc1`?
HDAC3 inhib: -4.7; UBC9 SUMO inh: -7.9; PfM18AAP inh: 4.9; PHOSPHO1 block: 34.8

How did CC(C)Oc1ccc(CC(=O)NNC(=S)Nc2ccccc2)cc1 do in these assays?
HDAC3 inhib: -1.5; UBC9 SUMO inh: -12.1; p97 inhibitor: 6.2; PfM18AAP inh: -9.6; PHOSPHO1 block: 15.9

How did CCOC(=O)C1=C(CSc2nc(CC)c(C)cc2C#N)OC(N)=C(C#N)C1c1ccccc1 (configuration not stated) do in these assays?
HDAC3 inhib: 16.8; UBC9 SUMO inh: 16.9; p97 inhibitor: -4.9; PfM18AAP inh: 4.1; G6PDH counter: 5.3; PHOSPHO1 block: 89.0*

Results for COc1ccc(OCC(=O)N2CCCC(CO)(CCOc3ccccc3)C2)cc1 (configuration not stated) ?
HDAC3 inhib: 10.5; UBC9 SUMO inh: -2.0; PfM18AAP inh: 1.1; PHOSPHO1 block: 54.3

Results for O=c1/c(=C/c2ccc([N+](=O)[O-])cc2)sc2n1CCCN=2 ?
HDAC3 inhib: 5.1; UBC9 SUMO inh: -12.8; p97 inhibitor: 0.8; PfM18AAP inh: 28.2*; G6PDH counter: -1.4; PHOSPHO1 block: 20.8

Results for CCn1ncc(-c2cc(C(=O)O)no2)c1C ?
HDAC3 inhib: 47.2*; UBC9 SUMO inh: -12.6; p97 inhibitor: -0.5; PfM18AAP inh: 2.6; G6PDH counter: 12.9; PHOSPHO1 block: -7.9

What do the screens show for `Oc1ccc2ccccc2c1CNc1cnc2ccccc2c1`?
HDAC3 inhib: -23.4; UBC9 SUMO inh: -0.5; p97 inhibitor: 4.1; PfM18AAP inh: -20.0; G6PDH counter: 25.4; PHOSPHO1 block: 106.3*

Results for Cc1cc(Br)ccc1NC(=O)CN(C)C(=O)C1=COCCO1 ?
HDAC3 inhib: -14.2

How did Cc1cccc(C)c1OCC(=O)Nc1ncn[nH]1 do in these assays?
HDAC3 inhib: -2.2; UBC9 SUMO inh: 4.7; p97 inhibitor: 0.1; PfM18AAP inh: 29.2*; G6PDH counter: 0.1; PHOSPHO1 block: -16.2

Results for CC(=O)Oc1oc(-c2ccccc2)nc1/C=N/c1ccccn1 ?
HDAC3 inhib: 83.5*; UBC9 SUMO inh: 12.4; p97 inhibitor: 7.6; PfM18AAP inh: -8.5; G6PDH counter: 13.7; PHOSPHO1 block: 15.4

How did COc1cccc(-n2c(Cn3nc(C(F)(F)F)cc3C)n[nH]c2=S)c1 do in these assays?
HDAC3 inhib: 1.4; UBC9 SUMO inh: 1.2; p97 inhibitor: 3.1; PfM18AAP inh: 8.0; G6PDH counter: 8.1; PHOSPHO1 block: 1.0

Results for O=C1Cc2cc(NS(=O)(=O)c3ccc([N+](=O)[O-])cc3)cc3c2N1CCC3 ?
HDAC3 inhib: -2.1

How did Cc1oc2c(c(C)cc3oc(=O)c(CC(=O)N[C@H](C(=O)O)C(C)C)c(C)c32)c1C do in these assays?
HDAC3 inhib: -12.8; UBC9 SUMO inh: 50.8*; PfM18AAP inh: -0.3; PHOSPHO1 block: 29.9

Results for COc1ccc(-c2nc(N)n(C(=O)c3ccc(C)cc3)n2)cc1 ?
HDAC3 inhib: 32.0*; UBC9 SUMO inh: 11.3; p97 inhibitor: -2.8; PfM18AAP inh: -0.8; G6PDH counter: 9.4; PHOSPHO1 block: 15.9

How did COCc1n[nH]c(=S)n1-c1ccccc1 do in these assays?
HDAC3 inhib: 6.2; UBC9 SUMO inh: 6.7; p97 inhibitor: 4.0; PfM18AAP inh: 11.9; G6PDH counter: 12.2; PHOSPHO1 block: 64.4*

What do the screens show for `COc1cc(/C=N/n2cnnc2)ccc1OC(=O)c1ccco1`?
HDAC3 inhib: 27.3*; UBC9 SUMO inh: 12.6; p97 inhibitor: -1.1; PfM18AAP inh: 2.3; G6PDH counter: 6.9; PHOSPHO1 block: 51.4

How did CC(=O)N(Cc1ccc(F)cc1)C1=C(NCCc2ccccc2)C(=O)c2ccccc2C1=O do in these assays?
HDAC3 inhib: 8.8; UBC9 SUMO inh: 27.5; p97 inhibitor: -0.8; PfM18AAP inh: -11.5; G6PDH counter: 50.2*; PHOSPHO1 block: 42.3

What do the screens show for `COCCCN(C(=O)CCSc1ccc(F)cc1)c1c(N)n(Cc2ccccc2)c(=O)[nH]c1=O`?
HDAC3 inhib: -1.6

How did CC(=O)Nc1ccc(S(=O)(=O)N2CCC3(CC2)CC(=O)c2ccccc2O3)cc1 do in these assays?
HDAC3 inhib: 0.2

Results for Cc1ccc([N+](=O)[O-])cc1N/C=C1\CCCCC1=O ?
HDAC3 inhib: 3.0; UBC9 SUMO inh: 28.1; p97 inhibitor: 2.0; PfM18AAP inh: 4.5; G6PDH counter: 8.7; PHOSPHO1 block: -5.1

What do the screens show for `Cc1oc2c(c(C)cc3oc(=O)c(CC(=O)NCC(=O)NCC(=O)O)c(C)c32)c1C`?
HDAC3 inhib: 2.9; UBC9 SUMO inh: 52.6*; PfM18AAP inh: -1.2; PHOSPHO1 block: 14.0

Results for NC(=O)COC(=O)c1ccccc1Oc1ccccc1 ?
HDAC3 inhib: 1.8; UBC9 SUMO inh: -3.7; p97 inhibitor: 5.2; PfM18AAP inh: 4.4; G6PDH counter: 3.7; PHOSPHO1 block: 48.0

How did CCOc1ccc(N2C(=O)CC(N(Cc3ccco3)C(=O)CCC(=O)O)C2=O)cc1 (configuration not stated) do in these assays?
HDAC3 inhib: -1.3; UBC9 SUMO inh: 3.8; p97 inhibitor: 5.8; PfM18AAP inh: 14.2; G6PDH counter: 5.2; PHOSPHO1 block: 1.2

What do the screens show for `Cc1cccnc1Nc1nc(-c2ccccc2)cs1`?
HDAC3 inhib: 4.7; UBC9 SUMO inh: 9.3; PfM18AAP inh: -12.4

How did C=CCn1c(N)c(C(=O)OC(C)(C)C)c2nc3ccccc3nc21 do in these assays?
UBC9 SUMO inh: 97.7*; p97 inhibitor: 14.5; PfM18AAP inh: -0.7; G6PDH counter: 10.0; PHOSPHO1 block: 16.0

What do the screens show for `O=C(CN1C(=O)NC2(CCCC2)C1=O)N1CCN(S(=O)(=O)c2cc(Cl)ccc2Cl)CC1`?
HDAC3 inhib: -0.4
